Assay results: PubChem BioAssay (NCATS)
Records with an inconclusive call do not appear. For some of these results: Entries with a potency or affinity are not part of this list. The source made the active and inactive calls. Unless noted, how the calls were made is not given here.

How the values were obtained:
[1] = qHTS profiling of the MIPE4 collection as inhibitors of Plasmodium falciparum (DD2) proliferation (AID 743345); conditions: P. falciparum Dd2 in erythrocytes, SYBR Green DNA, 72 h; at 28.5 µM (top of the series) unless noted
Summary of the method: (§1)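 Erythrocytes infected with P. falciparum (0.3% parasitemia, 2.5% hematocrit) incubated with compounds 72 h at 37 C, 5% CO2. Lysis with saponin/Triton buffer containing SYBR Green I, overnight at room temperature in the dark; DNA fluorescence (485/535 nm) normalised to 0.29 uM artemisinin and DMSO.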

[2] = qHTS profiling of the MIPE4 collection as inhibitors of Plasmodium falciparum (DD2) proliferation (Rep 2) (AID 743346); conditions: P. falciparum Dd2 in erythrocytes, SYBR Green DNA, 72 h; at 28.5 µM (top of the series) unless noted
Summary of the method: as §1

[3] = qHTS profiling of the MIPE4 collection as inhibitors of Plasmodium falciparum (HB3) proliferation (AID 743347);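 further: plate controls were DMSO vehicle wells for no effect and artemisinin wells for full effect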; conditions: P. falciparum HB3 in erythrocytes, SYBR Green DNA, 72 h; at 28.5 µM (top of the series) unless noted
Summary of the method: as §1

[4] = Ebola virus entry assay, green fluorescence channel
[5] = Ebola virus entry assay, blue channel fluorescence
[6] = Ebola virus entry assay, green channel fluorescence
[7] = Ebola virus entry assay, reporter ratio channel; AC50: Channel type: primary unless noted; outcome: Channel type: primary unless noted
[8] = Ebola virus entry assay, blue channel (ratio component)
[9] = qHTS assay for measurement of the activity of small molecule inhibitors on Zika virus induced Caspase-3 activity in human iPSC derived neural progenitor cells (hNPCs) (AID 1224857; active means well fitted inhibition curve with a large enough effect; further: % of control where 0% means no effect; nearly all actives have a fitted effect of over 65% in size)
Summary of the method: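 Zika virus (2 FFU/cell) infection of human iPSC-derived NPCs, 6 h, following 1 h compound preincubation. Read-out: Caspase-Glo 3/7 luminescence.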

[10] = qHTS assay for measurement of the activity of small molecule inhibitors on Zika virus induced Caspase-3 activity in human astrocytoma cells (AID 1224859; active means well fitted inhibition curve with a large enough effect;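 further: plate controls were ZIKV-infected untreated cells for no effect and uninfected cells for full effect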)
Summary of the method: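 Caspase activation in ZIKV-infected SNB-19 cells (2 FFU/cell, 6 h) measured by Caspase-Glo 3/7 luminescence after 30 min RT; compound pre-incubated 1 h; normalised to uninfected and infected controls.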

[11] = Ebola virus entry assay, ratio channel
Wherever efficacy is given: 0% is about no effect.

O=c1[nH]cnc2[nH]ncc12
parasite growth remaining, % of DMSO control (lower = more inhibition) [1]: 91.2%
parasite growth, % of control (lower = inhibition) [2]: 153%
growth, % of control [3]: 93.3%
efficacy [4]: -34% (inactive)
outcome [5]: inactive
outcome [6]: inactive
outcome [7]: inactive
outcome [8]: inactive

COc1ccc2c3c1O[C@H]1[C@H](O)CC[C@H]4[C@@H](C2)N(C)CC[C@@]341
efficacy [4]: -11.3% (inactive)
outcome [5]: inactive
outcome [6]: inactive
outcome [7]: inactive
outcome [8]: inactive
outcome [9]: inactive
outcome [10]: inactive

CC1(C)C(C=C(Cl)Cl)C1C(=O)OC(C#N)c1cccc(Oc2ccccc2)c1 (centres undefined)
efficacy [4]: -14.1% (inactive)
outcome [5]: inactive
outcome [6]: inactive
outcome [7]: inactive
outcome [8]: inactive
outcome [9]: inactive
outcome [10]: inactive

O=C(NCC(O)CO)c1c(I)c(C(=O)NCC(O)CO)c(I)c(N(CCO)C(=O)CO)c1I (centres undefined)
efficacy [4]: 35.5% (inactive)
outcome [5]: inactive
outcome [7]: inactive
outcome [8]: inactive

C/C(=C(\CCO)SS/C(CCO)=C(\C)N(C=O)Cc1cnc(C)nc1N)N(C=O)Cc1cnc(C)nc1N
efficacy [4]: -13% (inactive)
outcome [11]: inactive
outcome [6]: inactive
outcome [7]: inactive
outcome [8]: inactive

N[C@@H](CCC(=O)N[C@@H](CS)C(=O)NCC(=O)O)C(=O)O
efficacy [4]: -20.9% (inactive)
outcome [5]: inactive
outcome [7]: inactive
outcome [8]: inactive

CC[N+]1(CC)CCC(OC(=O)C(O)(c2ccccc2)c2ccccc2)C1 (centres undefined)
efficacy [4]: -22.9% (inactive)
outcome [5]: inactive
outcome [6]: inactive
outcome [7]: inactive
outcome [8]: inactive
outcome [9]: inactive
outcome [10]: inactive

CN1Cc2cc(C(=O)N3CCC(C4CCNCC4)CC3)ccc2NC(CC(=O)O)C1=O (centres undefined)
efficacy [4]: 57.9% (inactive)
outcome [5]: inactive
outcome [7]: inactive
outcome [8]: inactive

CC(=O)O[C@]1(C(C)=O)CC[C@H]2[C@@H]3C[C@H](C)C4=CC(=O)CC[C@]4(C)[C@H]3CC[C@@]21C
efficacy [4]: 38.2% (inactive)
outcome [5]: inactive
outcome [7]: inactive
outcome [8]: inactive

Cc1c(C)c2c(c(C)c1O)CCC(C)(COc1ccc(CC3SC(=O)NC3=O)cc1)O2 (centres undefined)
efficacy [4]: 35.5% (inactive)
outcome [5]: inactive
outcome [7]: inactive

CC[N+](CC)(CC)CCOc1cccc(OCC[N+](CC)(CC)CC)c1OCC[N+](CC)(CC)CC
parasite growth, % of control (lower = inhibition) [2]: 133%
growth, % of control [3]: 111%
efficacy [4]: 15.9% (inactive)
outcome [5]: inactive
outcome [6]: inactive
outcome [7]: inactive
outcome [8]: inactive

CN1CC[C@]23c4c5ccc(O)c4O[C@H]2[C@@H](O)CC[C@H]3[C@H]1C5
efficacy [4]: 13.6% (inactive)
outcome [5]: inactive
outcome [6]: inactive
outcome [7]: inactive
outcome [8]: inactive
outcome [9]: inactive
outcome [10]: inactive

CC(=O)OCC(=O)[C@@]1(OC(C)=O)[C@@H](C)C[C@H]2[C@@H]3C[C@H](F)C4=CC(=O)C=C[C@]4(C)[C@@]3(F)[C@@H](O)C[C@@]21C
efficacy [4]: 58.7% (inactive)
outcome [5]: inactive
outcome [7]: inactive
outcome [8]: inactive

O=C(N/N=C/c1ccccc1O)c1ccncc1
efficacy [4]: 66.8% (inactive)
outcome [5]: inactive
outcome [7]: inactive
outcome [8]: inactive

CC1(C)OC(=O)NC1=O
efficacy [4]: 15.4% (inactive)
outcome [11]: inactive
outcome [6]: inactive
outcome [7]: inactive
outcome [8]: inactive

CCCCCCCCCC(=O)O[C@H]1CC[C@H]2[C@@H]3CCC4=CC(=O)CC[C@@H]4[C@H]3CC[C@]12C
efficacy [4]: 27.8% (inactive)
outcome [5]: inactive
outcome [6]: inactive
outcome [7]: inactive
outcome [8]: inactive
outcome [9]: inactive
outcome [10]: inactive

c1ccc(CN2CCNCC2)cc1
efficacy [4]: -15.2% (inactive)
outcome [5]: inactive
outcome [6]: inactive
outcome [7]: inactive
outcome [8]: inactive
outcome [9]: inactive
outcome [10]: inactive

COc1nccnc1NS(=O)(=O)c1ccc(N)cc1
efficacy [4]: -13.7% (inactive)
outcome [11]: inactive
outcome [6]: inactive
outcome [7]: inactive
outcome [8]: inactive

COCCOCC(OC)OC
efficacy [4]: 16.2% (inactive)
outcome [11]: inactive
outcome [6]: inactive
outcome [7]: inactive
outcome [8]: inactive

COc1cc2c3cc1Oc1cc(ccc1O)C[C@@H]1c4c(cc(OC)c(O)c4Oc4ccc(cc4)C[C@@H]3N(C)CC2)CC[N+]1(C)C
efficacy [4]: -16.5% (inactive)
outcome [11]: inactive
outcome [6]: inactive
outcome [7]: inactive
outcome [8]: inactive

Cc1nc2ccccn2c(=O)c1CCN1CCC(C(=O)c2ccc(F)cc2)CC1
efficacy [4]: 25.5% (inactive)
outcome [11]: inactive
outcome [6]: inactive
outcome [7]: inactive
outcome [8]: inactive

NC(=O)c1ncn([C@@H]2O[C@H](CO)[C@@H](O)[C@H]2O)c1O
efficacy [4]: -21.3% (inactive)
outcome [11]: inactive
outcome [6]: inactive
outcome [7]: inactive
outcome [8]: inactive

Oc1c(Br)cc(Br)c2cccnc12
efficacy [4]: -19.4% (inactive)
outcome [11]: inactive
outcome [6]: inactive
outcome [7]: inactive
outcome [8]: inactive

Cc1ccnc(NS(=O)(=O)c2ccc(N)cc2)n1
efficacy [4]: -24.3% (inactive)
outcome [11]: inactive
outcome [6]: inactive
outcome [7]: inactive
outcome [8]: inactive

Cc1c(I)c(=O)n(-c2ccccc2)n1C
efficacy [4]: -23.5% (inactive)
outcome [11]: inactive
outcome [6]: inactive
outcome [7]: inactive
outcome [8]: inactive

CC(NN)c1ccccc1 (centres undefined)
efficacy [4]: -30% (inactive)
outcome [11]: inactive
outcome [6]: inactive
outcome [7]: inactive
outcome [8]: inactive

CCN1CCC[C@H]1CNC(=O)c1c(OC)ccc(Br)c1OC
efficacy [4]: -13.7% (inactive)
outcome [11]: inactive
outcome [6]: inactive
outcome [7]: inactive
outcome [8]: inactive

CC(C)NNC(=O)c1ccncc1
efficacy [4]: -20.5% (inactive)
outcome [11]: inactive
outcome [6]: inactive
outcome [7]: inactive
outcome [8]: inactive

O=C1c2ccccc2C(=O)c2c1ccc(O)c2O
efficacy [4]: -18.6% (inactive)
outcome [11]: inactive
outcome [6]: inactive
outcome [7]: inactive
outcome [8]: inactive
